# Measured values published in PubChem BioAssay (NCI).
# About 83,000 compounds went through this panel and 20% of them were active in at least one assay; those are over-represented in the sample as a whole.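 Single-dose data. Exposure time 48 hours. Values below 10 considered active.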 A number with no mark means an inactive call. Active and inactive are the calls of the source.
# Assays:
# Test in all cases: NCI-60 one-dose screen, 48 h (100 = growth as untreated, 0 = no growth, -100 = all killed)
# Details in all cases: 10 µM
# [1] = tested on: NCI-H23 lung
# [2] = tested on: NCI-H226 lung
# [3] = tested on: HOP-62 NSCLC
# [4] = tested on: NCI-H460 lung
# [5] = tested on: HOP-92 NSCLC
# [6] = tested on: NCI-H522 lung
# [7] = tested on: A549/ATCC NSCLC
# [8] = tested on: 786-0 renal
# [9] = tested on: COLO 205 colon
# [10] = tested on: DU-145 prostate
# [11] = tested on: K-562 leukemia
# [12] = tested on: MALME-3M melanoma
# [13] = tested on: MDA-MB-231 breast
# [14] = tested on: RXF 393 renal
# [15] = tested on: SF-268 CNS
# [16] = tested on: SF-295 CNS
# [17] = tested on: SF-539 CNS
# [18] = tested on: UACC-257 melanoma
# [19] = tested on: M14 melanoma
SMILES,growth [1],growth [2],growth [3],growth [4],growth [5],growth [6],growth [7],growth [8],growth [9],growth [10],growth [11],growth [12],growth [13],growth [14],growth [15],growth [16],growth [17],growth [18],growth [19]
O=C(O)COc1c(Cl)cc([N+](=O)[O-])cc1Cl,99%,96.4%,88.8%,109%,78.5%,76.8%,81.7%,88.6%,102%,111%,92.2%,97.1%,117%,102%,96.5%,100%,99.5%,79.7%,88.7%
O=C1c2ccccc2C(=O)c2c1ccc(C(Br)Br)c2Cl,8.26% (active),80.4%,96%,78%,42.7%,-72.9% (active),88.3%,-78.9% (active),-33.4% (active),33.1%,-28.9% (active),-70.9% (active),-41.9% (active),36.2%,-19.1% (active),90.5%,69.9%,100%,10.7%
CC[C@H]1OC(=O)[C@H](C)[C@@H](O[C@H]2C[C@@](C)(OC)[C@@H](O)[C@H](C)O2)[C@H](C)[C@@H](O[C@@H]2O[C@H](C)C[C@H](N(C)C)[C@H]2O)[C@](C)(OC)C/C(C)=C2/O[C@@]1(C)C=C2C,83.9%,84.6%,77.9%,-49.6% (active),36.3%,44.4%,61.9%,72%,-47.3% (active),76.9%,-19.6% (active),-80% (active),-44.2% (active),21.3%,64.1%,95.5%,64.7%,17.7%,-75.1% (active)
CC(=O)OC/C=C(/C)C[P+](c1ccccc1)(c1ccccc1)c1ccccc1,80.1%,66%,65.6%,40.3%,64.3%,74.6%,64.6%,74.5%,48.3%,58.3%,28.4%,61.7%,75.2%,98%,76.7%,41.6%,64.2%,69.7%,46.6%
O=S(=O)(O)c1cccc(Nc2ccc3ccccc3c2)c1,92%,86.5%,84.4%,101%,74.8%,87.9%,94.1%,104%,97.8%,109%,98.7%,88.1%,90.1%,107%,95.8%,104%,102%,89.7%,92.7%
Cc1[nH]c2ccccc2c1/C=N/Nc1ncnc2sc3c(c12)CCN(CC(=O)OC(C)(C)C)C3,91.6%,98%,92.4%,98.3%,61.2%,58.4%,65%,47.1%,63.4%,80.5%,22.3%,120%,84.5%,-0.516% (active),93.8%,88.8%,62.7%,63.6%,73.1%
COc1ccc(C2=Cn3c(CCC(=O)c4nc5ccccc5[nH]4)nnc3SC2)cc1,94.5%,89.3%,93.7%,101%,77.5%,98.6%,106%,104%,123%,97.7%,3.14% (active),102%,92.2%,112%,107%,83.7%,92%,107%,111%
O=C(CC(CC(=O)c1ccccc1)c1ccccc1O)c1ccccc1,92.8%,87.8%,85.8%,93%,88.9%,89.3%,93%,96.5%,106%,103%,89.4%,91.8%,90.4%,107%,89.8%,99.9%,99.1%,98.4%,92.8%
O=C(CSc1nccc(Nc2cccc3ccccc23)n1)c1ccc(Cl)cc1,79.6%,84.8%,81.9%,99.5%,82.5%,81.9%,87.7%,102%,108%,116%,84.3%,101%,79.1%,106%,95%,95%,94.5%,109%,85.8%
NC(CSC(c1ccccc1)(c1ccccc1)c1cccc2ccccc12)C(=O)O (centres undefined),94.2%,96.6%,104%,98.8%,81.6%,104%,92.7%,98.2%,108%,106%,103%,112%,96.1%,94.2%,85%,91.1%,94.5%,103%,108%
O=C(/C=C/c1cccc(B(O)O)c1)c1cccc(B(O)O)c1,-0.41% (active),-59.2% (active),-34.7% (active),23.3%,69.6%,-9.1% (active),34.2%,-88.6% (active),-90.8% (active),-69.4% (active),11.5%,26.4%,-9.31% (active),-86.7% (active),-28.5% (active),-14.6% (active),-30.8% (active),-11% (active),-56.3% (active)
COc1ccc(C(=O)N/N=C/c2cc(C(F)(F)F)ccc2Cl)cc1,81.3%,82.3%,107%,99.8%,90.2%,82.1%,97.4%,104%,104%,105%,95.4%,111%,89.4%,74.9%,112%,78.2%,104%,105%,104%
Cc1ccc2nc(Cl)c(-c3nc4ccccc4o3)cc2c1,77.6%,90.7%,92.7%,106%,83%,90.3%,99.6%,99.5%,89.5%,103%,80.7%,86.9%,91.4%,102%,87.9%,105%,99.2%,108%,106%
Nc1cc(Br)c(-c2nn3c(CCC(=O)c4nc5ccccc5[nH]4)nnc3s2)c(Br)c1,87.3%,83.6%,103%,102%,72.8%,97.4%,101%,99.8%,107%,102%,7.05% (active),95.8%,99%,109%,99.7%,108%,83.4%,116%,97.5%
COc1ccc(NC(=O)C2CC3C=CC2C3)c([N+](=O)[O-])c1 (centres undefined),96%,96.1%,100%,107%,81.9%,94.9%,93.8%,123%,115%,110%,88.9%,116%,93.3%,99.8%,102%,95.5%,98.6%,98.1%,130%
Cc1ccc(Cl)cc1NC(=O)CCl,74.2%,99.4%,108%,98.4%,92.1%,55.6%,89.9%,81.2%,110%,99.8%,39%,82.1%,98.5%,91.8%,79.3%,104%,102%,85.8%,62.7%
